We go through seven molecules from PubChem BioAssay (Tox21).

A short description of assay [1]: Caspase-3/7 induction in HepG2 cells by small molecules, qHTS assay (AID 1346978). Note: % is set by controls: 0 for no effect and ±100 for the full control effect; nearly all actives have a fitted effect of over 15% in size. A digest of the protocol: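 Wild-type HepG2 cells, 2,000/well, settled 5 hr at 37 C and 5% CO2, then compound-treated for 17 hr; caspase-3/7 activity read by luminescent Caspase-Glo 3/7 after 30 min at room temperature.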
Assay [2] in a line: Caspase-3/7 induction in CHO-K1 cells by small molecules, qHTS cell viability counter screen (AID 1346979). For activity change, negative = cytotoxicity: % is set by controls: 0 for no effect and ±100 for the full control effect. Note: nearly all actives have a fitted effect of over 35% in size. Note: potency is the fitted concentration of half-maximal effect. A digest of the protocol: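 To flag cytotoxic compounds, treated CHO-K1 wild-type cells were given CellTiter-Fluor at 16hr and read fluorescently after 1hr at 37C; the caspase-3/7 luminescence was measured in these same wells.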
The nature of assay [3]: Caspase-3/7 induction in CHO-K1 cells by small molecules, qHTS assay (AID 1346980). Note: % is set by controls: 0 for no effect and ±100 for the full control effect; nearly all actives have a fitted effect of over 15% in size. In short, it runs like this: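 Wild-type CHO-K1 cells exposed to compounds for 17hr at 37 C, 5% CO2. Caspase-3/7 activity then measured by Caspase-Glo 3/7 luminescence after 30min at room temperature.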
Assay [4] can be described thus: Caspase-3/7 induction in HepG2 cells by small molecules, qHTS cell viability counter screen (AID 1346981). Note: series mostly up to about 92 µM; % is set by controls: 0 for no effect and ±100 for the full control effect; nearly all actives have a fitted effect of over 30% in size. In short, it runs like this:
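Fluorescence read-out of live-cell protease activity (CellTiter-Fluor) after 1 hr with reagent. This was measured in the same wells as the caspase-3/7 luminescence, on HepG2 cells exposed to DMSO-dissolved compounds for 16 hr at 37 C.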

The target in assay [5] is Nuclear receptor subfamily 1 group I member 2 (Homo sapiens) (UniProt O75469). Briefly: Human pregnane X receptor (PXR) small molecule agonists, qHTS assay (AID 1346982). Note: % is set by controls: 0 for no effect and ±100 for the full control effect; nearly all actives have a fitted effect of over 35% in size. A digest of the protocol:
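HepG2 PXR-Luc reporter line, 5% charcoal-stripped FBS; 5 hr pre-incubation, compound (DMSO) 24 hr at 37 C/5% CO2; ONE-Glo 30 min RT; luminescence read-out.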

The target of assay [6] is Acetylcholinesterase (Homo sapiens) (UniProt P22303). Briefly: Acetylcholinesterase (AChE) small molecule antagonists: colormetric cell-based qHTS assay (AID 1347395; calls by dose curve; note: % is set by controls: 0 for no effect and ±100 for the full control effect; nearly all actives have a fitted effect of over 30% in size). In short, it runs like this: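 Neuroblastoma line SH-SY5Y supplied the enzyme; cells were preincubated with compound for 30 min at 37 C and 5% CO2. Acetylthiocholine with DTNB was then added for 90 min at 37 C, and thiocholine was measured by colour.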

The target is the same in assay [7]. Briefly: Acetylcholinesterase (AChE) small molecule antagonists: enzyme-based qHTS assay (AID 1347397; calls by dose curve; note: % is set by controls: 0 for no effect and ±100 for the full control effect; nearly all actives have a fitted effect of over 55% in size). The conditions noted are these: Potency: AChE enzyme activity inhibition. A digest of the protocol:
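Colorimetric DTNB read-out of thiocholine released from acetylthiocholine by recombinant human AChE (50 mU/mL as dispensed). Compounds were preincubated 30 min at RT before substrate/DTNB addition, with a 10 min RT reaction.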

Assay [8] has the same target. Briefly: Acetylcholinesterase (AChE) small molecule antagonists: fluorescence cell-based qHTS assay (AID 1347398; calls by dose curve; note: nearly all actives have a fitted effect of over 50% in size; note: potency is the fitted concentration of half-maximal effect; for activity change, negative = inhibition: % is set by controls: 0 for no effect and ±100 for the full control effect). The conditions noted are these: Potency: AChE activity. In short, it runs like this: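 SH-SY5Y, 2,000 cells/well, attached overnight; cmpd 30 min 37 C; acetylthiocholine/Thiolite Green cocktail 40 min RT; fluorescence Ex/Em 490/520 nm.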
For assay [9] the target is unchanged. Put plainly: Acetylcholinesterase (AChE) small molecule antagonists: enzyme-based qHTS assay with human liver microsomes (AID 1347399; calls by dose curve; note: % is set by controls: 0 for no effect and ±100 for the full control effect; nearly all actives have a fitted effect of over 60% in size). Particulars: Potency: qHTS inhibition. A digest of the protocol:
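Recombinant human AChE (50 mU/mL in the enzyme mix) and human liver microsomes (0.25 mg/mL final) were preincubated with compound and NADPH (0.25 mg/mL final) for 30 min at 37 C. Acetylthiocholine/DTNB was then added; thiocholine was read colorimetrically after 10 min at room temperature.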

For assay [10], the target named is Cytochrome P450 2D6 (Homo sapiens) (UniProt P10635). Put plainly: Cytochrome P450 Family 2 Subfamily D Member 6 (CYP2D6) small molecule antagonists: luciferase reporter qHTS assay (AID 1671196). Note: series mostly up to about 120 µM; % is set by controls: 0 for no effect and ±100 for the full control effect; nearly all actives have a fitted effect of over 50% in size. In short, it runs like this: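 Luminogenic proluciferin substrate, CYP2D6 enzyme; 10 min RT preincubation with compound, NADPH regeneration system added, 1 h RT. Stop/detection reagent, 20 min RT, luminescence read (RLU). Signal proportional to CYP activity.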

Assay [11] concerns the target Cytochrome P450 2C19 (Homo sapiens) (UniProt P33261). Briefly: Cytochrome P450 Family 2 Subfamily C Member 19 (CYP2C19) small molecule antagonists: luciferase reporter qHTS assay (AID 1671197). For activity change, negative = inhibition: series mostly up to about 120 µM; % is set by controls: 0 for no effect and ±100 for the full control effect. Note: nearly all actives have a fitted effect of over 65% in size. Note: potency is the fitted concentration of half-maximal effect. A digest of the protocol:
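Quantitative high-throughput screen of the Tox21 library using CYP2C19 with proluciferin substrate. Reaction: NADPH regeneration, 37C, 1 h, after 10 min compound preincubation at room temperature. Readout: luminescence.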

Assay [12] deals with Cytochrome P450 2C9 (Homo sapiens) (UniProt P11712). Briefly: Cytochrome P450 Family 2 Subfamily C Member 9 (CYP2C9) small molecule antagonists: luciferase reporter qHTS assay (AID 1671198). For activity change, negative = inhibition: series mostly up to about 120 µM; % is set by controls: 0 for no effect and ±100 for the full control effect. Note: nearly all actives have a fitted effect of over 50% in size. Note: potency is the fitted concentration of half-maximal effect. A digest of the protocol: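 P450-Glo proluciferin substrate with CYP2C9 enzyme; 10 min RT preincubation, then NADPH regeneration 1 h at 37C; luciferin detection reagent 20 min RT, luminescence in relative luminescence units.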

For assay [13], the target named is Voltage-gated inwardly rectifying potassium channel KCNH2 (Homo sapiens) (UniProt Q12809). Briefly: Human Ether-a-go-go-Related Gene (hERG) channel small molecule antagonists: fluorescence cell-based qHTS assay (AID 1671200).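 Note: hERG-expressing U2OS cells given a thallium stimulus after FluxOR II dye loading; series mostly up to about 77 µM; % is set by controls: 0 for no effect and ±100 for the full control effect; nearly all actives have a fitted effect of over 50% in size.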 A digest of the protocol:
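Measured: Tl+ flux via fluorescence (480/540 nm) in hERG-expressing U2OS cells after 1 h dye loading at room temperature.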

Assay [14] deals with Cytochrome P450 1A2 (Homo sapiens) (UniProt P05177). Briefly: Cytochrome P450 Family 1 Subfamily A Member 2 (CYP1A2) small molecule antagonists: luciferase reporter qHTS assay (AID 1671199). In short, it runs like this:
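Luminescence readout (relative luminescence units) after luciferin detection reagent, 20 min RT. Preceded by 1 h room-temperature CYP1A2 reaction with NADPH regeneration solution following 10 min compound preincubation with enzyme and proluciferin substrate. Furafylline positive control.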

The target of assay [15] is Cytochrome P450 3A4 (Homo sapiens) (UniProt P08684). Briefly: Cytochrome P450 Family 3 Subfamily A Member 4 (CYP3A4) small molecule antagonists: luciferase reporter qHTS assay (AID 1671201). A digest of the protocol: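 Setup: enzyme-substrate mix, compound pin transfer, 10 min RT. Reaction: NADPH regeneration solution, 1 h RT. Readout: detection reagent stops turnover, luminescence measured after 20 min, expressed in relative luminescence units.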

The target in assay [16] is Nuclear receptor subfamily 1 group I member 2 (Rattus norvegicus) (UniProt Q9R1A7). Briefly: Rat pregnane X receptor (rPXR) activation by small molecules, qHTS assay (AID 1346983). Note: potency is the fitted concentration of half-maximal effect; nearly all actives have a fitted effect of over 20% in size. Particulars: rPXR luciferase reporter cells, One-Glo luminescence, 24 h; max activation: stronger effect = higher value. In short, it runs like this: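 Cell-based rPXR activation assay: rPXR cells, 2,000 per well, rested 5hr at 37 C, then exposed to compounds in DMSO for 24 hr at 37 C. Luciferase activity read by One-Glo luminescence after 30 min at room temperature.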

Assay [17] concerns the target Nuclear receptor subfamily 1 group I member 2 (Homo sapiens) (UniProt O75469). Put plainly: CYP3A4 induction through human pregnane X receptor (PXR) by small molecules, qHTS assay (AID 1346984). Note: % is set by controls: 0 for no effect and ±100 for the full control effect; nearly all actives have a fitted effect of over 40% in size. A digest of the protocol: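 HepG2-derived DPX-2 line carrying PXR plus a CYP3A4-promoter luciferase reporter; cells plated 5 hr, compound-exposed 24 hr at 37C. CYP3A4 activity probed with 3uM (final) Luciferin-IPA for 3hr, then luciferase read after One-Glo.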

Assay [18] shares this target. Put plainly: Human pregnane X receptor (PXR) activation by small molecules, qHTS assay (AID 1346985). Note: % is set by controls: 0 for no effect and ±100 for the full control effect; nearly all actives have a fitted effect of over 40% in size. A digest of the protocol:
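DPX-2 cells (HepG2 co-transfected with a PXR response element and a CYP3A4-promoter luciferase construct) were seeded at 2,000 per well, rested 5 hr at 37C, then exposed to DMSO-dissolved compounds for 24 hr. Activation was read as luciferase luminescence.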

Values without a mark were called inactive. Results filed as inconclusive are left out. Activity calls are given as the source filed them. Unless noted, calls come from the whole dose curve; as a rule, active = well fitted curve in the direction sought with a large enough effect in the repeat runs; inconclusive = weak or mixed curves; inactive = no such curve, though single readings can be large; an effect the other way counts as inactive or inconclusive.

Chain of Cytochrome P450 2C19 (Homo sapiens) (P33261 whole entry, looked up): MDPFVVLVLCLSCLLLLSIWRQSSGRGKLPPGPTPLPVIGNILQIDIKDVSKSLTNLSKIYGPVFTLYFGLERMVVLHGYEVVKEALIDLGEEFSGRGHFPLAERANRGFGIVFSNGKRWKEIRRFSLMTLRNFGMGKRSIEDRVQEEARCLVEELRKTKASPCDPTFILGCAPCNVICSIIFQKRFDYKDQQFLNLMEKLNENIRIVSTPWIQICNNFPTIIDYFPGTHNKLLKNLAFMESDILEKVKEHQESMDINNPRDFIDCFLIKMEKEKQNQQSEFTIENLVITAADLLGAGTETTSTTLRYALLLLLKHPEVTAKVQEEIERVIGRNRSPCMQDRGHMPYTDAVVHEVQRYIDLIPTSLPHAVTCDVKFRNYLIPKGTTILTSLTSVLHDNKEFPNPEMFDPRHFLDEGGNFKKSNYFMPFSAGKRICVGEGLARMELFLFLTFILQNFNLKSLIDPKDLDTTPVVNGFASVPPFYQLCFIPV
Chain of Nuclear receptor subfamily 1 group I member 2 (Homo sapiens) (O75469 whole entry, looked up): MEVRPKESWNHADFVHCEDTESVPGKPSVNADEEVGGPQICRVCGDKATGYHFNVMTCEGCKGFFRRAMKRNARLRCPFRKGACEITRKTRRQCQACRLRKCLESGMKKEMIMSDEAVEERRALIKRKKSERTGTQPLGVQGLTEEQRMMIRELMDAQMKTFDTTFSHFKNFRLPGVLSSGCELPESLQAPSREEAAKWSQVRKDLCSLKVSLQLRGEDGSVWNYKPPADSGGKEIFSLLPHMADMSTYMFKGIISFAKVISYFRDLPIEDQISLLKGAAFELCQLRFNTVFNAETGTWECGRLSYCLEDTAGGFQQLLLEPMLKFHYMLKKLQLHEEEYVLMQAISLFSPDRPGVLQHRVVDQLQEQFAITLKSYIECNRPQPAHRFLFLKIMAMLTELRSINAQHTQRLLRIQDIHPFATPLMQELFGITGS
Chain of Cytochrome P450 2C9 (Homo sapiens) (P11712 whole entry, looked up): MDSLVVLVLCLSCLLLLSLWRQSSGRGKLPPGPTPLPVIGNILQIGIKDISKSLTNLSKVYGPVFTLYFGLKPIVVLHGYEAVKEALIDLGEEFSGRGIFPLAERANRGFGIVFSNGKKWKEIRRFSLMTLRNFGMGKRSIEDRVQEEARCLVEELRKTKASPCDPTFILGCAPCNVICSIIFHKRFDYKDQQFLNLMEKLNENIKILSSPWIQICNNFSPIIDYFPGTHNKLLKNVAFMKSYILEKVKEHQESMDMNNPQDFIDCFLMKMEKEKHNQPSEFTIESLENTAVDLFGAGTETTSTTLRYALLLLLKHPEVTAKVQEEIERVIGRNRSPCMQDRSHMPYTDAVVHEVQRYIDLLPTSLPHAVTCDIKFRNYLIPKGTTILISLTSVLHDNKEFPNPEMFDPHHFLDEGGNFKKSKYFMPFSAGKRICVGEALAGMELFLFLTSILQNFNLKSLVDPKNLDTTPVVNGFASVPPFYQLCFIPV
Chain of Cytochrome P450 3A4 (Homo sapiens) (P08684 whole entry, looked up): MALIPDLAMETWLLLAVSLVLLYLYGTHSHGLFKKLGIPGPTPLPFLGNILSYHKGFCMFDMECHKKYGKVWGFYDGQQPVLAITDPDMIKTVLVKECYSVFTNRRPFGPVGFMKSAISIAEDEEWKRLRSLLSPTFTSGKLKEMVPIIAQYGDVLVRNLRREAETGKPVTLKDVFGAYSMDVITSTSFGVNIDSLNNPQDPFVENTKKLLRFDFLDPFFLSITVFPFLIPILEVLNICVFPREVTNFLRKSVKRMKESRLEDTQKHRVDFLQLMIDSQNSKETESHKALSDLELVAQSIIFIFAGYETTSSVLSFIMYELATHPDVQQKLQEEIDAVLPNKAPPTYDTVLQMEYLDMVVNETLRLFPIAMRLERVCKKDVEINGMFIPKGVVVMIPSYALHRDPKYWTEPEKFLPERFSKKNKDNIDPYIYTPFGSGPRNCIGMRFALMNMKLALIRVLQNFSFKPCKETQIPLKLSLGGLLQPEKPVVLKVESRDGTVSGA
Chain of Voltage-gated inwardly rectifying potassium channel KCNH2 (Homo sapiens) (Q12809 whole entry, looked up): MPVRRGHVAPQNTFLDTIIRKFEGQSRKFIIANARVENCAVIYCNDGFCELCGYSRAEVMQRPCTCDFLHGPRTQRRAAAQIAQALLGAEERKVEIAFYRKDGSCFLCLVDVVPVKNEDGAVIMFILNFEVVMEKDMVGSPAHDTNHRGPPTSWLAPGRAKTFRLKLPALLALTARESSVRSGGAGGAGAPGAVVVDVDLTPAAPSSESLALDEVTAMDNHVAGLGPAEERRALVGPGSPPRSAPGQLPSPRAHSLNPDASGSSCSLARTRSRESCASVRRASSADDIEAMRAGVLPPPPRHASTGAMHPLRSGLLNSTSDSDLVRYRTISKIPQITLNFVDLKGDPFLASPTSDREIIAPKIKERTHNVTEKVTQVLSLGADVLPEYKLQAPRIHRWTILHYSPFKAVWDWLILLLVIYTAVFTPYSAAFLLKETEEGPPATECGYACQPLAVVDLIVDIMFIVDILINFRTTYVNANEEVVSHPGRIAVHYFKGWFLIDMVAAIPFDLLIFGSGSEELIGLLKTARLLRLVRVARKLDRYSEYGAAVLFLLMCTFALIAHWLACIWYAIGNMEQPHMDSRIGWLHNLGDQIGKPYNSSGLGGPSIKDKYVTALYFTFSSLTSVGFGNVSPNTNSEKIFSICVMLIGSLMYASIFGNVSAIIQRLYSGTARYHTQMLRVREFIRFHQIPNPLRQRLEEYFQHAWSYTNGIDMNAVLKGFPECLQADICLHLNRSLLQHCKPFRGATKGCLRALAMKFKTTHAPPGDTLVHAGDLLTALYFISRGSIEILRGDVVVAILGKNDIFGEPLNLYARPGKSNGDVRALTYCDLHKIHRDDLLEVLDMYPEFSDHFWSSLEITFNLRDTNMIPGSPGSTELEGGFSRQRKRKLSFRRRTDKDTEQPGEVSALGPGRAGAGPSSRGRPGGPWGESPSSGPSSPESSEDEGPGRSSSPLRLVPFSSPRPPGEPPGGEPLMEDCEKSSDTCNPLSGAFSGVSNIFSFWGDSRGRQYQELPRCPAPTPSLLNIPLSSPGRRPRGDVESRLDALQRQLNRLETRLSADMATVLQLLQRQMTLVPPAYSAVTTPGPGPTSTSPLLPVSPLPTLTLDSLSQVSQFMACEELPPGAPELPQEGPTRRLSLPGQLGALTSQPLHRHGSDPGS
Chain of Cytochrome P450 1A2 (Homo sapiens) (P05177 whole entry, looked up): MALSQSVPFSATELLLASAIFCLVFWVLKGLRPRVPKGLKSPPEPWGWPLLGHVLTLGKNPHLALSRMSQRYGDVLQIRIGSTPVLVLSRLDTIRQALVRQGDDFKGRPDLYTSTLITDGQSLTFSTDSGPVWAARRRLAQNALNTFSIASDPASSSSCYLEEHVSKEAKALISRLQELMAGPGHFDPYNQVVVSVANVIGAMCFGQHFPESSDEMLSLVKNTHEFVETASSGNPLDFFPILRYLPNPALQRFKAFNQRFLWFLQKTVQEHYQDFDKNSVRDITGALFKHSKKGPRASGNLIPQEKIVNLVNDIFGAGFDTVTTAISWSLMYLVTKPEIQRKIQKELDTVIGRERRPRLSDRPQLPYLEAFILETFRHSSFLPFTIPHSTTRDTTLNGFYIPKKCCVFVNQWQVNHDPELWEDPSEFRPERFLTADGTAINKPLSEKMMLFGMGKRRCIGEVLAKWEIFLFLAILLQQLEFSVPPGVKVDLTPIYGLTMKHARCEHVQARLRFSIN
Chain of Cytochrome P450 2D6 (Homo sapiens) (P10635 whole entry, looked up): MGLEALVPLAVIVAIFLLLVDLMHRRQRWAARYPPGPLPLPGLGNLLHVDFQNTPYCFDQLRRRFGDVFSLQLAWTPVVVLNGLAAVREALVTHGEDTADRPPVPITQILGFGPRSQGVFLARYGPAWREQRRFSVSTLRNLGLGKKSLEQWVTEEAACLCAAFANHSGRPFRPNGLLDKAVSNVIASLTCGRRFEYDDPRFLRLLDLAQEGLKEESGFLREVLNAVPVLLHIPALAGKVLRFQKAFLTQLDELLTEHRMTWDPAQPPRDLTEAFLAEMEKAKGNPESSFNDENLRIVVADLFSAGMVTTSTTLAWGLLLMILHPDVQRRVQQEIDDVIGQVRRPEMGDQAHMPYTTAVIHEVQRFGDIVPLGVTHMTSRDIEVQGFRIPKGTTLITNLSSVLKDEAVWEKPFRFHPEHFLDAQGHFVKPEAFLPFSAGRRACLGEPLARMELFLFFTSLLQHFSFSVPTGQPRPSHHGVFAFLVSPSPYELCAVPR
Chain of Acetylcholinesterase (Homo sapiens) (P22303 whole entry, looked up): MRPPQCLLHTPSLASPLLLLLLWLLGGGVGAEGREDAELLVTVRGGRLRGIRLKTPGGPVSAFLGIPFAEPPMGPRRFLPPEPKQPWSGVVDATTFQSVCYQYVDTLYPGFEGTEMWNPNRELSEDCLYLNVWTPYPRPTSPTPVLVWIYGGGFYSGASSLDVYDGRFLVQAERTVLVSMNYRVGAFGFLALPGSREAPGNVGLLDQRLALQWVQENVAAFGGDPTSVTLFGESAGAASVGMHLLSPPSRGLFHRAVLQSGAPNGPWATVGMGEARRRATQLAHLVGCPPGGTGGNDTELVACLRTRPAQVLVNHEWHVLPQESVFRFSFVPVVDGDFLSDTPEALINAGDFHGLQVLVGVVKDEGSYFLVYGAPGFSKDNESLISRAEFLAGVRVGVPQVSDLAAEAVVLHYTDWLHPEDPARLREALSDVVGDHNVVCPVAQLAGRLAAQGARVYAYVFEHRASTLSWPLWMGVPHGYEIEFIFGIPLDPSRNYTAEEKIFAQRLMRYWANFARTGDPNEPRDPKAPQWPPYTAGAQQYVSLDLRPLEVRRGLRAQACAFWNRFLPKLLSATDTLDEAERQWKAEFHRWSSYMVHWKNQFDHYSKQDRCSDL

As for `CCO[C@H]1O[C@@H]2OC3(C)CC[C@H]4[C@H](C)CC[C@@H]([C@H]1C)[C@@]24OO3`, the Potency entry in [1], in assay [3], in assay [4], in assay [5], in assay [6] and in [7] was “inactive” in each case. Besides, the Potency result in [8], in assay [9], in assay [10] and in [13] was “inactive” throughout. Besides, the results for the Potency in assay [2], in [11] and in assay [12] were 0.266 µM (active), 21.9 µM (active) and 11 µM (active), respectively.
As to `NCC(CC(=O)O)c1ccc(Cl)cc1` (stereo not drawn), the caspase activation in [1] is 1.78% [at 0.349 µM]. The activity change, negative = cytotoxicity in assay [2] was 5.63% [at 0.349 µM]; in assay [4], 8.17% [at 0.349 µM]. Besides, the caspase-3/7 activation in assay [3] is -0.192% [at 0.349 µM]. In assay [5], the activation was -6.38% [at 0.349 µM]. The activity, negative = inhibition in assay [6] is 4.84% [at 0.435 µM]. Further, the activity change, negative = inhibition in [7] is 1.42% [at 0.435 µM]; in [8], 5.21% [at 0.439 µM]; in [9], -0.275% [at 0.435 µM]; in assay [10], -6.8% [at 0.435 µM]; in [11], -14.5% [at 0.435 µM]; in [12], 1.42% [at 0.435 µM]. Moreover, the activity change, negative = inhibition in [14] is 12.7% [at 0.435 µM]; in assay [13], -9.45% [at 0.29 µM]; in assay [15], 4.59% [at 0.435 µM].
Regarding `CC(=O)[C@H]1CC[C@H]2[C@@H]3CC[C@H]4C[C@](C)(O)CC[C@]4(C)[C@H]3CC[C@]12C`, the Potency entry in [1], in assay [2], in assay [3], in [4], in assay [5] and in assay [17] was “inactive” in each case. Besides, the Potency result in assay [18], in assay [6], in assay [7], in assay [8], in assay [9] and in assay [10] was “inactive” throughout. Moreover, the Potency entry in assay [11], in assay [12], in assay [13] and in assay [15] was “inactive” each time. Moreover, in assay [16], the Potency was 3.98 µM (active).
In the case of `Sc1ccccc1Cl`, the Potency result in assay [1], in assay [2], in [3], in assay [4], in assay [5] and in assay [6] was “inactive” in each case. The Potency result in assay [7], in [8], in assay [9], in [10], in assay [11] and in [12] was “inactive” throughout. In addition, the Potency entry in [14], in [13] and in [15] was “inactive” in each case.
As for `C=CC[C@]1(O)CC[C@H]2[C@@H]3CCC4=CC(=O)CCC4=C3C=C[C@@]21C`, the Potency entry in [1], in assay [3], in assay [4], in [5], in [6] and in assay [7] was “inactive” in each case. The Potency result in [9], in assay [14] and in [13] was “inactive” in each case. Besides, the Potency in [2] was 7.5 µM (active); in assay [8], 6.92 µM (active); in assay [11], 9.77 µM (active); in [12] it was 11 µM (active).
Take `CC(=O)CCC(C)=O`: the Potency result in assay [1], in [2], in assay [3], in assay [4], in assay [5] and in [6] was “inactive” in each case. The Potency result in assay [7], in [8], in assay [9], in assay [10], in [11] and in [12] was “inactive” in each case. In addition, the Potency entry in assay [14], in assay [13] and in assay [15] was “inactive” in each case.
As for `CCOP(O)OCC`, the Potency entry in [1], in [2], in assay [3], in assay [4], in [5] and in assay [6] was “inactive” throughout. Further, the Potency result in [7], in [8], in assay [9], in assay [10], in assay [11] and in assay [12] was “inactive” throughout. Further, the Potency result in [14], in assay [13] and in assay [15] was “inactive” each time.
